# Measured values taken from the supplement of paper PMC6555819.
# Test system: FXR:RXRa (NR concentration 270 nM, RXRa partner concentration 90 nM)
# Experiment: PBM binding z-score (relative to random genomic background probes); higher = stronger binding; sequences stand for … in GC…GCGATTGACAGCGTAGAATGAAGG
# How it was run: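 Ligand-free nuclear receptor dimers were bound for 1 h to custom Agilent 4×180K protein-binding microarrays. Detection used antibodies against each partner (one per run). Binding z-scores rest on regression-normalized fluorescence, with random background probes as the reference.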
row,Sequence,PBM binding z-score
1,ATATGTAGGTTACATCCGGGTCATTTAGGCTATG,2
2,CGTAGCAGGCCAGGGTCACTCAAGCATTTCGCTT,2.18
3,CCAGACAGGTGAGAAAGTAACTCAGCCTCGATTA,-0.0524
4,ACTATTAGTTGACTTAGAGCAACCGATACGACGC,-0.404
5,GGAACGAGGGCAAGTTGATATCAGAGTTTGATGG,0.903
6,ACTATTAGCTGACTTAGGGCAACCGATACGACGC,0.00773
7,TAGCCTAGGTCATTGGGCCAGCATAGTACGCATC,3.88
8,CCTATTAGTTGCCCATAAGGGCAACCGAAGCTCG,0.523
9,GCTGCTAGGTCAGGTTGGTTAGCTAACGGGTACG,1.06
10,TTACCAAGGTAAGCTGAGGTCGTTGATCCAACTC,0.46
11,TCTGCTAGGTCATTTGGTCAGCTAACGAGCTGCC,4.28
12,TAGCCTAGGTCATTCAGAGGCCAGTATAGAAAGC,4.56
13,CTCGAAAGGTCGGTTTAGGTGAGTATACGGATAA,2.13
14,ACTATTAATTGACTTAGGGCAACCGATACGACGC,0.0871
15,CGCACTAGGTCAGAACAGGACAGTGAAGGATGAT,1.58
16,CCTTACGCGTCACTCCAGGTTATAGCATCGGAGT,1.11
17,GCTATTCGTTGAAAGGGCAACCGAATGATTCTCG,0.141
18,TCGAGTAGGCTACCAATGGGGCATTCAGCTTTCT,-0.523
19,GATACAGGATCAAGGCCAGAGTACGCGTATTGAT,-0.429
20,GCTGCTAGCTCAGGTTGGTCAGCTAACGGGTACG,-0.68

row,Sequence,PBM binding z-score
1,TCATATAGGTAACGGTGAAAGTCGAACGATATGA,0.511
2,TCAGACAGGTGAAGGTAAGTCAGGTACGCAGTCG,0.571
3,TATGCTAGGTCAGTTGGTCAGCTAACGAGCTGCC,0.676
4,AGATCGAGGGCACGCTGAGTTGATAGCAGAGTAG,0.624
5,TCTTGTAGATCAAGCGGGTTAAGAAAGCCTGAGT,0.257
6,ATATGTAGGTTATATCCGGGTCATTCAGGCTATG,2.15
7,CTACCAAGGGGAACAAGGTCGTTGATTACTATTC,0.208
8,ACTAGCAGGCCAAGGTTCACTCAAGATTAGTCCG,0.739
9,CGAACTAGGTCATTGACAGGACCGTGAATAGTAA,4.32
10,CATACTGGGCCATTCAGAGGTCATTGATCATATG,3.03
11,ACTAGCGGGCCAAGTTTGGGTCACTCAAACAAAG,0.106
12,CAAACTAGGTCACGAAAGGCCAAAGTCGAATGAC,5.15
13,AATCAAAGTTCAGGACGAGGTAACGTAAAGCACG,3.75
14,TAGCCCAGGTCATTGGGCCAGTATAGTACGCATC,4.84
15,GCATATAGGTACTACAAGGTGAAAGTCCGATTGT,0.689
16,CATACAGGGTCAGCTAGGCCAGAATAGGGACGGC,4.83
17,ATCTCTAGGTAACAAGATCAGTGAAAGAGAGGAC,0.203
18,ATCTCTAGGTATCCAAGTTCAGTGAATGCCGAAC,0.313
19,GCAGAAAGGTGAAACGCAGGTAACTCAGGGTGGC,1.58
